# Data published in ChEMBL document CHEMBL1961873, “Compounds: GSK PKIS; Assays: Nanosyn kinase panel” (2012).
# Tests used:
# [1] = biological target: Casein kinase I isoform gamma-2 (Homo sapiens) (UniProt P78368); settings: at 1 µM
# [2] = biological target: Casein kinase I isoform gamma-3 (Homo sapiens) (UniProt Q9Y6M4); settings: at 0.1 µM
# [3] = biological target: Casein kinase I isoform gamma-3 (Homo sapiens) (UniProt Q9Y6M4); settings: at 1 µM
# [4] = biological target: Cyclin-dependent kinase 1 (Homo sapiens) (UniProt P06493); settings: at 0.1 µM
# Sequence of Cyclin-dependent kinase 1 (Homo sapiens) (P06493 whole entry, looked up): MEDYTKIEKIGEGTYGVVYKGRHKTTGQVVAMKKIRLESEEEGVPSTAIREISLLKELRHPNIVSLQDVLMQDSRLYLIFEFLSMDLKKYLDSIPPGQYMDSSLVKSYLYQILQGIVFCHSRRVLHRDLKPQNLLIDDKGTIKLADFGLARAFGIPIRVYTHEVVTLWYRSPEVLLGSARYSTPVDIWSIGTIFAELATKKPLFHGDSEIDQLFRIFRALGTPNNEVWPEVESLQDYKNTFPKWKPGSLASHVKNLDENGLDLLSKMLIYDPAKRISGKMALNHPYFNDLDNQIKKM
# [5] = biological target: Cyclin-dependent kinase 1 (Homo sapiens) (UniProt P06493); settings: at 1 µM
# [6] = biological target: Cyclin-dependent kinase 2 (Homo sapiens) (UniProt P24941); settings: at 0.1 µM
# [7] = biological target: Cyclin-dependent kinase 2 (Homo sapiens) (UniProt P24941); settings: at 1 µM
# [8] = biological target: Cyclin-dependent kinase 2 (Homo sapiens) (UniProt P24941); settings: at 0.1 µM; remark: listed apart in the source
# [9] = biological target: Cyclin-dependent kinase 2 (Homo sapiens) (UniProt P24941); settings: at 1 µM; remark: listed apart in the source
# [10] = biological target: T1, CDK3/Cyclin E (Homo sapiens) (UniProt P24864+Q00526); settings: at 0.1 µM
# T1 sequence (P24864 whole entry, looked up): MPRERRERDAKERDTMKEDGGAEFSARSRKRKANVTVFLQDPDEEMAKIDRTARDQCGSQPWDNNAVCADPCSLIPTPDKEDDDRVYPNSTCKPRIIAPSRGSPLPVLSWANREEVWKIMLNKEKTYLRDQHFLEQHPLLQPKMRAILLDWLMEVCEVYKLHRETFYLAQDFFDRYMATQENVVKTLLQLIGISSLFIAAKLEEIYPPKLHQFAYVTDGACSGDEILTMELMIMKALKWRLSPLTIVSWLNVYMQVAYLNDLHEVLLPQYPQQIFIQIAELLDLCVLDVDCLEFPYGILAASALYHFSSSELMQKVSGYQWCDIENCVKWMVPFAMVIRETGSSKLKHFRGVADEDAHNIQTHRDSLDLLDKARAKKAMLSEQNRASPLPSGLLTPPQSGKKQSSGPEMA
# T1 sequence (Q00526 whole entry, looked up): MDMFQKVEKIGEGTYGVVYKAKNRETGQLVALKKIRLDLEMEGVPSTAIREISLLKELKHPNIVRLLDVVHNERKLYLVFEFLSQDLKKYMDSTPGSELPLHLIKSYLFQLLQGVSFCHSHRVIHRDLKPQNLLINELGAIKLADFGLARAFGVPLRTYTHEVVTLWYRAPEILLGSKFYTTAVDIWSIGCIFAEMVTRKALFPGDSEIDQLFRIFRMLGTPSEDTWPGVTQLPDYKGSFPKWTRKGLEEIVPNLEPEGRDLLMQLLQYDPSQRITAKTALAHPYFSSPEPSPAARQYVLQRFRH
# [11] = biological target: T1, CDK3/Cyclin E (Homo sapiens); settings: at 1 µM
# [12] = biological target: Cyclin-dependent kinase 4 (Homo sapiens) (UniProt P11802); settings: at 0.1 µM
# Sequence of Cyclin-dependent kinase 4 (Homo sapiens) (P11802 whole entry): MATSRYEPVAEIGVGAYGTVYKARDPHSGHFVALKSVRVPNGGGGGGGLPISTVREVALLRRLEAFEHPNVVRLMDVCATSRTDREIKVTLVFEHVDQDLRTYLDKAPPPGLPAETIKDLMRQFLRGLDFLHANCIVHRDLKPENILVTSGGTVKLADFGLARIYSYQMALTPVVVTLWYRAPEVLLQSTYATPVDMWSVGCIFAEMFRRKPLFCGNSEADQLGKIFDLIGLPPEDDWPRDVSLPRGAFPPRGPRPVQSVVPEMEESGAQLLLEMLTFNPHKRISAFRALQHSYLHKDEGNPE
# [13] = biological target: Cyclin-dependent kinase 4 (Homo sapiens) (UniProt P11802); settings: at 1 µM
# [14] = biological target: Cyclin-dependent kinase 5 (Homo sapiens) (UniProt Q00535); settings: at 0.1 µM
# Sequence of Cyclin-dependent kinase 5 (Homo sapiens) (Q00535 whole entry, looked up): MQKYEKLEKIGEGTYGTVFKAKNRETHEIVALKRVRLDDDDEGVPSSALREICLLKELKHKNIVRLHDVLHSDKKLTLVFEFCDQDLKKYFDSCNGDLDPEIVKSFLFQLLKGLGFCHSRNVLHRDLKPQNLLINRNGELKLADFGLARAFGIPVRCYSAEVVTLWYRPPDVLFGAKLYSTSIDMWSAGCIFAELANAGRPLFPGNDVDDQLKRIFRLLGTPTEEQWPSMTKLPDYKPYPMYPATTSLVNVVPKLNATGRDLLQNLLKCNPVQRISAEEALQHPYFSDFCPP
# [15] = biological target: Cyclin-dependent kinase 5 (Homo sapiens) (UniProt Q00535); settings: at 1 µM
# [16] = biological target: Cyclin-dependent kinase 6 (Homo sapiens) (UniProt Q00534); settings: at 0.1 µM
# Sequence of Cyclin-dependent kinase 6 (Homo sapiens) (Q00534 whole entry): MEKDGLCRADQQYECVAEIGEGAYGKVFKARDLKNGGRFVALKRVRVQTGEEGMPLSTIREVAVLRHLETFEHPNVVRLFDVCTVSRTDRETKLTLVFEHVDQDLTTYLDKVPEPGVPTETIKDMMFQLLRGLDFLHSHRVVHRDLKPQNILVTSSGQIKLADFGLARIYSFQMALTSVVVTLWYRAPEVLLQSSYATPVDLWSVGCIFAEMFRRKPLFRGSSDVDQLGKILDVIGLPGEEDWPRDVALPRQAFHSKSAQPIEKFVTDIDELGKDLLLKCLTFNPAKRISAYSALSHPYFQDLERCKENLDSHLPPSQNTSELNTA
# [17] = biological target: Cyclin-dependent kinase 6 (Homo sapiens) (UniProt Q00534); settings: at 1 µM
# [18] = biological target: Dual specificity protein kinase CLK2 (Homo sapiens) (UniProt P49760); settings: at 0.1 µM
# Sequence of Dual specificity protein kinase CLK2 (Homo sapiens) (P49760 whole entry, looked up): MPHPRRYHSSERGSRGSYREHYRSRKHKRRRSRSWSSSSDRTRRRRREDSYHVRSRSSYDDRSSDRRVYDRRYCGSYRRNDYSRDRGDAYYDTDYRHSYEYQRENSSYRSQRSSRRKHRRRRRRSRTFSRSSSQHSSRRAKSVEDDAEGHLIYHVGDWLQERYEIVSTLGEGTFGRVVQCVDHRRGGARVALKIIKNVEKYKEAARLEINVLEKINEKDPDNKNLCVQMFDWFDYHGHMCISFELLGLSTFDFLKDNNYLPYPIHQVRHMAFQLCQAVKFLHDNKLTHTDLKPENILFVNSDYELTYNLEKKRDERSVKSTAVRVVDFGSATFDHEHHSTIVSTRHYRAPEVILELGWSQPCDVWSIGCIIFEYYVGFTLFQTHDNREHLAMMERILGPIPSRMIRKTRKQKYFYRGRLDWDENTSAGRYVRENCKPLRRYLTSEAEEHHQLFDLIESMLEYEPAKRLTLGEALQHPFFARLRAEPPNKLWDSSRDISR
# [19] = biological target: Dual specificity protein kinase CLK2 (Homo sapiens) (UniProt P49760); settings: at 1 µM
# [20] = biological target: Dual specificity protein kinase CLK3 (Homo sapiens) (UniProt P49761); settings: at 0.1 µM
# Sequence of Dual specificity protein kinase CLK3 (Homo sapiens) (P49761 whole entry, looked up): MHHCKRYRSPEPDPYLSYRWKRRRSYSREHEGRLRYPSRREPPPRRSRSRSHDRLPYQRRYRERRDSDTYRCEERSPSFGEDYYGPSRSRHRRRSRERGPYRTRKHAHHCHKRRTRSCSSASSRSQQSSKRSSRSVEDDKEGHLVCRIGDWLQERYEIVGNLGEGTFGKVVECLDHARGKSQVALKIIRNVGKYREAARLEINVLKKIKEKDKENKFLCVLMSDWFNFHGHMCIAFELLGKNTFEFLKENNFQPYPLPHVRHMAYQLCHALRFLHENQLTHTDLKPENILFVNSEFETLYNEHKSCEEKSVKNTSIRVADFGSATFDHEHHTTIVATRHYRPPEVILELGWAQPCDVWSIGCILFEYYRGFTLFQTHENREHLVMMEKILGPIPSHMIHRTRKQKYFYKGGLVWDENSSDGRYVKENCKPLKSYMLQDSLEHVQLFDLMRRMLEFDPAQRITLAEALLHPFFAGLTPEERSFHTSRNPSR
# Sequence of Casein kinase I isoform gamma-2 (Homo sapiens) (P78368 whole entry, looked up, canonical isoform): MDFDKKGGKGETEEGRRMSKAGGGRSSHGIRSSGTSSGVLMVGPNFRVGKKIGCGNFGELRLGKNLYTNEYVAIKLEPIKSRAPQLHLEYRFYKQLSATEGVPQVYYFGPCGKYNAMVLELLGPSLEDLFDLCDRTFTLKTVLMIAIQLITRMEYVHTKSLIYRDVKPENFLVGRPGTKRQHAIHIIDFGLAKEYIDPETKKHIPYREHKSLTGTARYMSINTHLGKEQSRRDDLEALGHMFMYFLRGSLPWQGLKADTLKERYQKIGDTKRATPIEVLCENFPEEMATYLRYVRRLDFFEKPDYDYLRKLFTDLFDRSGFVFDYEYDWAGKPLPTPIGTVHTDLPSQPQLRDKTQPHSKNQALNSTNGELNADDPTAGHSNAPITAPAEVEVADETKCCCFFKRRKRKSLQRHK
# Sequence of Casein kinase I isoform gamma-3 (Homo sapiens) (Q9Y6M4 whole entry, looked up, canonical isoform): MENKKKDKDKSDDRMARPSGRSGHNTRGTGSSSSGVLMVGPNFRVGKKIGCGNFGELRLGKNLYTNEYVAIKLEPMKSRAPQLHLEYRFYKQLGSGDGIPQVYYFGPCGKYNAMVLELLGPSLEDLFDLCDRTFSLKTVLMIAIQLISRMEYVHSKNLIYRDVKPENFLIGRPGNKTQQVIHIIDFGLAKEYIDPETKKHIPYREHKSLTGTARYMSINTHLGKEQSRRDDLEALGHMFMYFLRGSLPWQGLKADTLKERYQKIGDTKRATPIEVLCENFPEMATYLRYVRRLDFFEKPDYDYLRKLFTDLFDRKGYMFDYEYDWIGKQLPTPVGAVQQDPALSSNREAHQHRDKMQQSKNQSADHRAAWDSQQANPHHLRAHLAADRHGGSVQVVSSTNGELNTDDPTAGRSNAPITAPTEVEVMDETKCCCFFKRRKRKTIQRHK
SMILES,inhibition [1] [%],inhibition [2] [%],inhibition [3] [%],inhibition [4] [%],inhibition [5] [%],inhibition [6] [%],inhibition [7] [%],inhibition [8] [%],inhibition [9] [%],inhibition [10] [%],inhibition [11] [%],inhibition [12] [%],inhibition [13] [%],inhibition [14] [%],inhibition [15] [%],inhibition [16] [%],inhibition [17] [%],inhibition [18] [%],inhibition [19] [%],inhibition [20] [%]
Clc1ccc(CNc2nccc(-c3cnn4ncccc34)n2)cc1,12,-0.98,12.9,7.01,36.3,4.06,17.6,4.31,21.5,3.02,17.3,3.89,20.1,7.08,36.9,13.8,11,7.28,43.6,1.27
Fc1ccc(-c2nc3n(c2-c2ccncc2)CCS3)cc1,4.78,0.7,8.82,-2.26,-3.55,-1.04,1.08,0.41,0.29,4.27,-2.73,-1.97,-0.8,-2.49,-2.61,-7.51,-1.4,1.78,0.05,-1.51
O=C1Nc2ccc(I)cc2C1=Cc1cc(Br)c(O)c(Br)c1,6.34,3.79,3.16,2.76,1.43,4.61,3.86,1.77,3.35,-4.12,-2.28,4.82,6.47,0.5,0.26,-0.1,0.92,1.63,4.77,-0.91
O=C1NC(=O)C(c2cccc(Cl)c2)=C1Nc1ccc(Cl)c(C(=O)O)c1,3.4,1.59,0.02,0.24,2.57,2,9.11,1.73,1.86,3.54,-3.39,1.47,1.74,-0.04,1.05,-2.3,1.32,3.2,0.9,1.12
CCc1nccc2c1nc(-c1nonc1N)n2CC,3.36,-0.55,1.97,1.84,2.9,2.75,4.67,1.55,3.62,1.31,-0.63,1.93,2.76,1.21,2.65,-8.01,-0.61,1.1,2.67,-0.31
CCS(=O)(=O)c1ccc(OC)c(Nc2ncc(-c3ccccc3Cl)o2)c1,1.51,-0.55,0.35,0.87,0.32,0.49,3.52,-0.35,1.49,-7.09,-0.99,-0.77,-0.72,0.11,0.87,4.47,3.06,4.19,34.1,0.66
Nc1nccc(-c2c(-c3ccc(F)cc3)ncn2C2CCC(O)CC2)n1 (stereo not given),3.41,-1.07,10.8,0.17,5.68,-0.46,-4.73,0.06,1.24,-1,-0.81,0.24,1.17,0.55,1.98,1.41,1.1,1.54,0.55,1.02
COc1cc(Nc2ncc3c(C)nc(-c4cccc(C(F)(F)F)c4)n3n2)cc(OC)c1OC,3.91,2.45,4.96,0.7,6.83,3.13,20.8,6,28.8,2.35,7.51,1.78,3.89,1.13,9.6,3.14,7.16,3.78,21.9,1.23
FC(F)(F)c1cccc(Nc2nccc(-c3cnn4nc(-c5ccccc5)ccc34)n2)c1,2.62,1.84,2.44,0.56,4.07,1.41,13.5,3.41,26.4,-1.25,2.5,1.39,5.84,0.4,3.29,0.39,2.53,57.2,92.1,1.66
COc1cccc(/C=N/Nc2ncnc3c2cnn3-c2cccc(OC)c2)c1,3.85,2.41,1.09,1.12,4.16,1.78,5.08,2.49,3.83,-2.31,-2.86,2.17,4.46,0.77,3.98,-0.23,1.15,0.01,0.99,0.55
COc1ccc2cc(-c3c(-c4ccncc4)nc(-c4ccc(S(C)(=O)=O)cc4C)n3C)ccc2c1,4.03,3.31,2.13,1.11,1.69,2.79,-7.25,3.25,2.47,5.76,-3.73,3.77,4.56,0.42,-0.58,0.01,1.21,0.85,-1.59,1.66
CNC(=O)c1cncc(/C=C/c2c(C)cccc2C)c1,-0.99,-1.38,-0.55,-3.38,1.17,-3.98,4.82,-1.1,-2.25,-0.48,-0.8,-2.46,-1.6,-2.99,-1.16,3.56,0.79,0.58,-1.19,-2
C#Cc1cccc(Nc2ncnc3ccc(OCCCCNCCS(C)(=O)=O)cc23)c1,1.61,-0.3,0.33,-2.94,-2.94,-1.15,-0.68,0.97,1.11,3.19,-3.02,-1.23,0.97,-2.73,-2.83,-4.26,0.21,1.01,1.36,-1.3
COc1ccc2cc(-c3c(-c4ccncc4)nc(-c4ccc([S+](C)[O-])cc4C)n3C)ccc2c1 (stereo not given),-0.3,-1.01,-1.93,0.98,3.25,0.63,-1.45,1.09,1.29,-1.08,0.89,2.2,5.75,0.73,2.04,2.45,4.45,1.09,1.03,0.64
CS(=O)(=O)CCNCc1ccc(-c2ccc3ncnc(Nc4ccc(OCc5ccccc5)c(Br)c4)c3c2)o1,-0.24,-0.8,-2.02,-4.43,-2.83,-2.31,-1.03,-1.96,-0.05,-2.03,-3.92,-1.53,-0.83,-3.53,-2.4,-4.44,-4.65,1.39,-1.17,-3.26
Fc1ccc(-c2ncn(C3CCNCC3)c2-c2ccnc(Oc3ccc(F)c(F)c3)n2)cc1,1.91,-0.68,1.74,-1.46,2.42,-1.17,-0.54,3.33,6.4,-1.06,-1.08,0.19,3.54,1.99,3.94,-4.37,-0.06,0.86,-0.42,-3.62
Cc1ccc(NC(=O)c2ccoc2)cc1-c1ccc(C(=O)NCC2CC2)cc1,3.57,2.63,2.71,1.06,1.75,-0.08,1.04,0.91,3.1,-0.03,-5.1,0.87,2.89,0.24,1.07,-5.62,0.19,0.43,-2.64,0.53
COc1cc(Nc2ncc3c(C)nc(-c4cccc(Oc5ccccc5)c4)n3n2)cc(OC)c1OC,3.44,1.22,5.12,-0.4,0.45,2.04,2.37,0.75,3.13,0.34,3.12,0.68,1.99,0.07,1.06,2.92,3.25,0.86,3.28,0.71
NS(=O)(=O)c1ccc(N/N=C2\C(=O)Nc3ccc(C(=O)NCCCn4ccnc4)cc32)cc1,9.42,5.52,12.9,20.5,66.7,97.4,97.9,65,82.4,27.8,88.6,16.6,57.1,33.8,72.8,10,57.2,15.6,66.1,1.77
COC(=O)Nc1nc2ccc(Sc3ccc(NC(=O)Nc4cc(C(F)(F)F)ccc4F)cc3)cc2[nH]1,1.01,0.1,0.39,0.09,3.86,-0.08,6.71,0.48,0.81,-0.31,0.64,-4.86,1.81,0.21,1.9,7.92,2.22,1.38,-0.84,0.48
O=C(Nc1n[nH]c2nc(-c3ccc(O)cc3)c(Br)cc12)C1CC1,7.38,1.39,4.72,24.2,64.2,63.1,108,36.5,73,27.5,78.2,42,73.9,14.7,55.3,38.9,74.7,1.45,5.65,2.91
c1ccc(Oc2ccc(Nc3ncc(-c4ccccc4)o3)cc2)cc1,2.07,-0.2,1.13,0.18,1.13,0.43,1.24,0.94,3.16,0.29,-2.54,1.05,1.2,0.52,1.6,1.34,3.56,-0.16,-0.28,0.6
O=C1Nc2ccccc2/C1=C/Nc1ccc(-n2cncn2)cc1,8.25,2.62,5.16,1.97,10.6,2.39,13.3,6.28,22.2,7.69,16.1,9.53,25.2,3.62,21.5,18,66.2,4.14,21.6,0.91
Fc1ccc(-c2ncn(CCCN3CCOCC3)c2-c2ccncc2)cc1,0.86,0,-0.19,0.43,2.72,1.19,0.72,2.29,5.92,2.27,1.42,0.02,5.08,1.43,3.98,-8.34,-1.04,1.11,2.52,-1.43
Fc1ccc(-c2ncn(C3CCNCC3)c2-c2ccnc(Oc3ccc4c(c3)OCO4)n2)cc1,9.12,4.73,17.9,0.2,1.39,1.83,3.44,3.24,6.04,-0.22,-0.86,1.48,3.63,0.16,1.51,1.03,2.27,0.55,0.01,0.88
